Measurements taken from PubChem BioAssay (NCATS).
Results filed as inconclusive are left out. Active and inactive are the calls of the source. Unless noted, calls come from the whole dose curve; as a rule, active = well fitted curve in either direction with a large enough effect (not every such curve was filed as active); inconclusive = small, poorly fitted or top-dose-only effect, or another doubt; inactive = flat fitted curve, though single readings scatter.

Biological target: Glucocorticoid receptor (Homo sapiens) (UniProt P04150)
Assay: GR-EFC Redistribution (AID 451; calls by dose curve; note: potency is the fitted concentration of half-maximal effect)
Conditions: CHO-K1 GR-EFC translocation, beta-gal luminescence, 2 h
Method in brief: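 Translocation of GR-ED fusion to nuclear EA restores b-gal, read by luminescence after 1 h room-temperature detection. Engineered CHO-K1 biosensor cells, 1,000/well, exposed 2 h at 37 C to titrations up to 46 uM final.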

Sequence of Glucocorticoid receptor (Homo sapiens) (P04150 whole entry, looked up): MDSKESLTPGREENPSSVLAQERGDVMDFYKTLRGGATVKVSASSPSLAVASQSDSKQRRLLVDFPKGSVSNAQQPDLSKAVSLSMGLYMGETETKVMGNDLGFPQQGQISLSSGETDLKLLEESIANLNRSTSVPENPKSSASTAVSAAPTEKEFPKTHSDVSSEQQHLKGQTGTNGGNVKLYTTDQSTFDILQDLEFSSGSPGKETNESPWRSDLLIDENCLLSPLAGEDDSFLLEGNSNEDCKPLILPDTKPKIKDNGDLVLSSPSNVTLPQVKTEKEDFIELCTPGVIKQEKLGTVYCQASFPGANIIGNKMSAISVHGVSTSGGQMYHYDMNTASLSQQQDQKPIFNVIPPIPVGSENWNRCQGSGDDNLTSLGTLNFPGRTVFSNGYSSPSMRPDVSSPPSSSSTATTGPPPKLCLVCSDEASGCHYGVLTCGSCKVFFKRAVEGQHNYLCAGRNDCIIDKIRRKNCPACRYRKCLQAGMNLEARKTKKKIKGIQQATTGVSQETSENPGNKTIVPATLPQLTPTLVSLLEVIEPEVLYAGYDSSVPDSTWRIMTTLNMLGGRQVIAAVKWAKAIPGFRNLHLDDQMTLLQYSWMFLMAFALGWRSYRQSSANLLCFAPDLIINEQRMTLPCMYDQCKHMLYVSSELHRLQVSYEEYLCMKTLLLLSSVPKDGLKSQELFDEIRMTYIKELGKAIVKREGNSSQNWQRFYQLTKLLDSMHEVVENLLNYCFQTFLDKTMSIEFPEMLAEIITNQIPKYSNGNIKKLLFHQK

Potency, inactive:
O=C(O)/C=C\C(=O)N1Cc2cc3ccccc3nc2C1 > 9.22 µM, O=C(Nc1cccc2cccnc12)[C@@H]1[C@@H](C(=O)O)[C@H]2CC[C@@H]1O2 > 9.22 µM, CC(C)C(=O)C(C)(C)CCc1ccccn1 > 9.22 µM, OCCN(CCO)c1ncnc2nc[nH]c12 > 9.22 µM, CCN(CC)CC[n+]1ccc2c(C)c3[nH]c4ccc(O)cc4c3c(C)c2c1 > 9.22 µM, CN(C)CCC(=O)[C@@]1(O)CC[C@H]2[C@H]3CC=C4C[C@@H](O)CC[C@]4(C)[C@H]3CC[C@]21C > 9.22 µM, O=C1C=CC(=Nc2cccc3c(N=C4C=CC(=O)O4)cccc23)O1 > 9.22 µM, COc1ccc2c3c(ccc2c1)N[C@H](C(=O)O)CC3 > 9.22 µM, N=C1CCC[C@@H]1C(=S)SCCC(N)=O > 9.22 µM, CCN(CC)CC[n+]1ccc2c(C)c3[nH]c4ccccc4c3c(C)c2c1 > 9.22 µM, O=CN1CCN(C[C@H](O)CN2CCCCC2)CC1 > 9.22 µM, Oc1cc(O)c2c(c1)O[C@@H](c1ccc(O)c(O)c1)[C@H](O[C@@]1(c3cc(O)c(O)c(O)c3)Oc3cc(O)cc(O)c3[C@H](O)[C@@H]1O)C2 > 9.22 µM

Biological target: Mitogen-activated protein kinase 10 (Mus musculus) (UniProt Q61831)
Assay: JNK3 AlphaScreen Assay (AID 530);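 note: kinase came from lysate of stimulated human HepG2 cells; signal reports phosphorylation of biotinylated GST-cJun 1-79 at Ser73 with 10 µM ATP; % is set by controls: 0 for no effect and ±100 for the full control effect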
Conditions: JNK3 lysate, c-Jun phosphorylation; series mostly up to 11.4 µM; activity change, negative = inhibition: at the top concentration
Method in brief: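 qHTS titrations with 15 min compound pre-incubation before adding ATP (10 uM final). Read-out: AlphaScreen of Ser73-phosphorylated biotin-GST-cJun using HepG2 lysate JNK3 activated by IL-1β and TNFα.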

Activity change, negative = inhibition, inactive:
O=C(O)[C@H]1CC=CC[C@@H]1C(=O)Nc1cccc(O)c1 2.17%, O[C@@H](c1cc([C@@]23C[C@H]4CC[C@@H]2C[C@H](C4)C3)nc2c(Cl)cc(Cl)cc12)[C@@H]1CCCCN1 5.12%, CCOC(=O)c1cnc(N(C)C)nc1SC(=N)N 0.62%, OC[C@@H]1O[C@H](n2cnc3c(/C=C(\O)c4ccccc4)ncnc32)[C@H](O)[C@@H]1O -5%, Cc1nc2ccccc2nc1-c1ccc(N=[N+]([O-])c2ccc(-c3nc4ccccc4nc3C)cc2)cc1 -1.59%, O=C1[C@@H]2[C@@H](C(=O)N1c1ccc(OCc3ccccc3)cc1)[C@@H]1c3ccccc3[C@@H]2[n+]2ccccc21 22.3%, Cc1ccc(C2=C(Cl)C(=O)C(c3ccc(C)cc3)=C(Cl)C2=O)cc1 1.14%, C[C@@]12CC[C@@H]3[C@H](CCC4=CC(=O)CC[C@]43C)[C@@H]1CC[C@@H]2C(=O)Cn1cnc2c(=S)nc[nH]c21 1.05%, Cc1ncn(-c2ccccc2O)c1C 1.95%, O=[N+]([O-])c1ccc(CSCc2ccc(Cl)cc2)cc1 -3.75%, O=C(O)CCNc1ncnc2nc[nH]c12 0.673%, COc1ccc(Cc2ccccc2C(=O)O)c2ccccc12 3.06%, O[C@@H](c1cc(C(F)(F)F)nc2c(Cl)cc(Cl)cc12)[C@@H]1CCCCN1 0.19%, O=C(O)C[C@H](S)C(=O)O -1.71%, CC(C)C12CC[C@@]3(CC[C@H]4[C@@](C)(CCC[C@]4(C)C(=O)O)[C@@H]3C1)[C@@H](CN)C2 1.02%, Cc1ccc(C)c(/C(=N\N=C(N)N)C2CC2)c1 -2.2%, Nc1ncnc2c1ncn2[C@H]1O[C@@H](C(=O)O)[C@@H](O)[C@H]1O 1.87%, Oc1c(CN2CCN(c3ccccc3)CC2)cc(Br)c2cccnc12 -6.25%, N/N=C1/CC(=O)NC(=O)N1 2.04%, N[C@@H](CC1=CS(=O)(=O)c2ccc(Cl)cc21)C(=O)O 0.289%, C[N+]1([C@H](CO)Cc2c[nH]c3ccccc23)Cc2ccccc2C1 8.07%, c1ccc(C[n+]2cccc(-c3cc4ccccc4[nH]3)c2)cc1 -2.48%, C[N+](C)(C)CCCSc1nc2ccccc2[nH]1 1.03%, Cc1cc(=Nc2ccc3c(c2)c(N)cc(C)[n+]3C)nc(N)n1C -3.15%, COc1ncc2nc(CCc3ccccc3)c(=O)n(C)c2n1 40.7% [at 57.1 µM], C[C@H](NC(=O)c1ccc(Cl)c(Cl)c1)c1ccc(-c2ccccc2)cc1 5.46%, COc1ccc2cc1Oc1ccc(cc1)C[C@@H]1c3c(cc(OC)c4c3Oc3cc5c(cc3O4)CCN[C@H]5C2)CCN1C -2.13%, O=C(O)/C=C\C(=O)Nc1cccc2c1-c1ccccc1C2=O -1.25%, O=C(O)/C=C\C(=O)N1Cc2cc3ccccc3nc2C1 -3.08%, O=C(Nc1cccc2cccnc12)[C@@H]1[C@@H](C(=O)O)[C@H]2CC[C@@H]1O2 -1.2%, CC(C)C(=O)C(C)(C)CCc1ccccn1 0.242%, OCCN(CCO)c1ncnc2nc[nH]c12 1.34%, CCN(CC)CC[n+]1ccc2c(C)c3[nH]c4ccc(O)cc4c3c(C)c2c1 9.24%, CN(C)CCC(=O)[C@@]1(O)CC[C@H]2[C@H]3CC=C4C[C@@H](O)CC[C@]4(C)[C@H]3CC[C@]21C 2.07%, O=C1C=CC(=Nc2cccc3c(N=C4C=CC(=O)O4)cccc23)O1 2.3%, COc1ccc2c3c(ccc2c1)N[C@H](C(=O)O)CC3 5.99%, N=C1CCC[C@@H]1C(=S)SCCC(N)=O 3.23%, CCN(CC)CC[n+]1ccc2c(C)c3[nH]c4ccccc4c3c(C)c2c1 -0.309%, O=CN1CCN(C[C@H](O)CN2CCCCC2)CC1 34%, Oc1cc(O)c2c(c1)O[C@@H](c1ccc(O)c(O)c1)[C@H](O[C@@]1(c3cc(O)c(O)c(O)c3)Oc3cc(O)cc(O)c3[C@H](O)[C@@H]1O)C2 -12.3%
